Measurements published in ChEMBL document CHEMBL3988442, “University of Dundee, Small-Polar-MMV Screening Library” (2021).

How the values were obtained:
[1] = biological target: T1, Aspartate--tRNA(Asp/Asn) ligase (Mycobacterium tuberculosis (strain ATCC 25618 / H37Rv)) (UniProt P9WFW3); assay: Assay for Asp RNA synthetase-1 from Mycobacterium tuberculosis; format: functional; design: scale not given: direction of the effect not stated beside the values; conditions: 30 µM; further: in the data most compounds retested in dose-response had high values
T1 sequence (whole entry): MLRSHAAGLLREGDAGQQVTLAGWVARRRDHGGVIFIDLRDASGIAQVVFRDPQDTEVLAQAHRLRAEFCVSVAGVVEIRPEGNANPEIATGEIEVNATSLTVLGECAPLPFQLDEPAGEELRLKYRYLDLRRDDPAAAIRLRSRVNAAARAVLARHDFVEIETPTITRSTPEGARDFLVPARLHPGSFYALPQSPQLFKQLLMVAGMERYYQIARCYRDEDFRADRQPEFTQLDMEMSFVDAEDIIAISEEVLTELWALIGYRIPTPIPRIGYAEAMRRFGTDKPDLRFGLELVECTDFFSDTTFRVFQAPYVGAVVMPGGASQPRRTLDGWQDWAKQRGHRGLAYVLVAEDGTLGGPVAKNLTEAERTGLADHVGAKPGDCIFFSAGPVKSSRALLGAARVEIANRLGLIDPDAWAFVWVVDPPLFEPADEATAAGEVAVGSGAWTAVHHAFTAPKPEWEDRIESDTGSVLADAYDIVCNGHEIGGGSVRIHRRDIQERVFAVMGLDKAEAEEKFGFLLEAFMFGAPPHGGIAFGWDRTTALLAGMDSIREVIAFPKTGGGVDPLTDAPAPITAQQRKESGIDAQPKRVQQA

[2] = biological target: Shiga toxin 2 (Escherichia coli O157:H7) (UniProt P09385+P09386); assay: E. coli 0.157:H7 Shiga Toxin SOP - stx2 screening assay; format: functional; design: scale not given: direction of the effect not stated beside the values; conditions: 30 µM

Compound	Percent Effect [1] [%]	Percent Effect [2] [%]
COCCCNC(=O)N1CCCC(c2nncn2C)C1 (stereo not given)	1.97	21.1
Cc1nc(N2CCN(C(=O)C(C)(C)C)CC2)cc(-n2cnc(C)c2C)n1	0.832	-43.6
Cc1nc(CN2C[C@@H]3CN(C(=O)c4cnccn4)C[C@@H]3C2)cs1	-0.661	1.79
CC(O)CNCc1ccc(OCc2ccc3c(c2)OCCO3)cc1 (stereo not given)	1.08	-37.4
Cc1cccc(CS(=O)(=O)NCC(O)Cc2ccccc2)c1 (stereo not given)	-8.39	0.958
O=C(N1CCOCC1)[C@@]12CCO[C@@H]1CCN(CCN1CCCCC1)C2	3.6	-37.5
O=C(CN1CCC(N2CCNC2=O)CC1)NCC(F)(F)F	-5.14	-3.06
CC(=O)N(Cc1noc(C2CC2)n1)C1CCN(Cc2cccnc2)C1 (stereo not given)	-2.42	12.6
CC(C(=O)NCCCn1ccnc1)n1cc(Br)cn1 (stereo not given)	3.33	-54.3
Cc1nn(C)c(C)c1NC(=O)CCn1ncc2c(C)cccc21	10.1	-31.5
c1ccc(CCCN2CC(n3cccn3)C2)cc1	-4.05	-12.1
Cn1cnc(S(=O)(=O)NCCCN2CCOCC2)c1Cl	3.04	18.7
CC(C)N1CCn2c(nc3cc(C(N)=O)ccc32)C1	0.319	-34
COc1cc(CNC2CCc3nc(C(C)C)nn3C2)cc2c1OCO2 (stereo not given)	1.32	15.4
O=C([C@@H]1CCO[C@@H]2CCN(Cc3cccnc3)C[C@H]21)N1CCCCO1	6.53	-26.6
O=C(NCc1cccc2cccnc12)N1CCC(n2cncn2)CC1	-6.04	8.18
CC(C)(C)n1cc(C(=O)N2CCN(Cc3ccsc3)CC2)cn1	-3.48	30.7
CN1CCC/C1=N\S(=O)(=O)c1ccc(NC(=O)c2cccs2)cc1	-0.972	-166
NC(=O)c1ccc(OCC(=O)N2CCCC(n3cccn3)C2)cc1 (stereo not given)	-4.7	26
CCOCC(O)CN1CCN(C(=O)c2cnc3n[nH]c(C)c3c2)CC1 (stereo not given)	1.04	30.1
COc1cccc(C(=O)Nc2cc(CC(C)C)nn2C)c1	-7.31	12
CCOCC1CN(C(=O)c2cscn2)Cc2nnn(CC3CC3)c21 (stereo not given)	-4.51	-6.48
O=C1OCCN1CCc1nc(-c2cc3c4c(c2)CC(=O)N4CCC3)cs1	1.61	9.08
CCCc1c(C(=O)NC2CCCC2)nnn1-c1ccc(OC)cc1	-1.57	-4.2
CC1CCCN(CCNC(=O)c2cncnc2C(C)C)C1 (stereo not given)	0.418	-17.1

Compound	Percent Effect [1] [%]	Percent Effect [2] [%]
CC(O)CN1CCC(CNCc2cccc(C(N)=O)c2)CC1 (stereo not given)	-0.954	12.7
COCc1noc(-c2ccc(N(C)Cc3cc(C)no3)nc2)n1	0.703	-7.35
COCC1COCCC12CCN(CCc1ccccc1)CC2 (stereo not given)	-6.15	2.07
CC1CN(Cc2nccn2C)CCN1c1ccc2nncn2n1 (stereo not given)	-6.07	-28.7
CC(O)CN1CCN(C(=O)c2ccn(-c3cccc(Cl)c3)n2)CC1 (stereo not given)	-5.25	7.58
N#Cc1ccccc1C(=O)N1CCC2(CC(=O)NC2=O)C1 (stereo not given)	-0.613	-0.393
Cc1cccc(CN2CCc3ncnc(C)c3CC2)n1	-0.616	-16.2
Cn1cnc2c1CCN(Cc1nc(COc3ccc(F)cc3)no1)C2	2.19	19
CCc1ccc(S(=O)(=O)N2CCC3(CC(C(=O)NC)=NO3)C2)cc1 (stereo not given)	-3.62	-7.42
OC(COCc1ccccc1F)CN1CCc2c(ncn2C2CC2)C1 (stereo not given)	-6.48	-4.88
Cc1nnc(N2CCCC3(CN(Cc4ccc(C)s4)CCO3)C2)o1 (stereo not given)	0.479	-45.3
Cc1nnc2n1CCN(CCOc1ccccc1)C2	-6.3	-21.5
CN(Cc1ccsc1)C(=O)c1cc2c([nH]c1=O)CCCC2=O	-1.51	12.2
O=C(CCCc1nc2ccccc2[nH]1)N1CCCC(n2cccn2)C1 (stereo not given)	0.834	3.01
CN(Cc1nccn1CC(F)(F)F)C(=O)c1ccc(F)c(F)c1	2.69	0.723
Cc1nc(CN2CCC(C(=O)O)(n3ccc(-c4ccco4)n3)CC2)co1	-1.98	-9.21
Cc1nc(C2CCCN(C(=O)c3cc(Cl)c[nH]3)C2)no1 (stereo not given)	-3.91	0.906
CCN(CC)c1ccc(NS(=O)(=O)c2cnn(C)c2)cn1	2.14	-30.7
COCCCNC(=O)NCc1ccc(C)cc1	-3.8	-59.7
Cc1cnc(CN(C)C2CCN(CC(=O)Nc3c(C)n[nH]c3C)C2)o1 (stereo not given)	-2.74	-14.3
CNS(=O)(=O)c1cc(C(=O)NC2CCOc3ccccc32)cc(C)c1C (stereo not given)	-2.19	3.19
CC(C)c1nc2n(n1)CC(NCc1nnnn1C1CC1)CC2 (stereo not given)	1.55	8.39
O=C(NCc1cc[nH]n1)N1CCN(c2ccccc2Cl)CC1	0.562	11.5
Cc1noc(C(C)C)c1C(=O)NCC(c1ccsc1)N(C)C (stereo not given)	3	-2.68
COc1ccccc1OCc1cc(C(=O)N2CCN[C@H](C)C2)n[nH]1	0.167	-31.9
